# High-throughput results from PubChem BioAssay.
# An excerpt weighted towards active compounds, which were near 4.2% of everything screened.
# hcDAF-12 act = H. contortus DAF-12 nuclear receptor activators, primary screen, cell-based, luminescence, HEK293, lit1-tk-luc reporter; HEK293 hcDAF-12 lit1-tk-luc reporter; 0% DMSO, 100% Δ7-dafachronic acid; activation, % at 6.8 µM; 1.4% of 370,000 active; AID 652067, 2013;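 active = activation above the mean of all tested compounds plus 3 SD, cut at about 5.5% in these data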;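 note: 100% = response to 3 µM Δ7-dafachronic acid high control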
# hgDAF-12 ag = H. glycines DAF-12 receptor agonists, primary screen, cell-based, luminescence, HEK293, GAL4 fusion, UAS-luciferase; Nuclear hormone receptor DAF-12 (Heterodera glycines), GAL4 fusion; AID 687014, 2013; 1.8% of 370,000 active; HEK293 GAL4-hgDAF12 UAS-luciferase reporter, agonist luminescence; normalized to butyrate control; activation, % at 6.8 µM;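 active = activation above a cutoff set at the mean of all screened compounds plus 3 SD, cut at about 10% in these data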;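 note: 0% = DMSO wells and 100% = sodium butyrate wells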
# DAX1 StAR inh = DAX1 (NR0B1) inhibitors on StAR promoter, primary screen, cell-based, luminescence, SF-1 (NR5A1), full-length DAX-1 | inhibition, % at 6.8 µM | HEK293T StAR-luciferase reporter, SF-1/DAX-1 repression relief | 1.1% of 370,000 active | AID 652010, 2013;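 active = inhibition above the mean over all tested compounds plus 3 SD, cut at about 3.6% in these data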;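 note: 0% = DAX-1 cells with DMSO and 100% = cells lacking DAX-1 with DMSO; higher inhibition means more luminescence from relief of DAX-1 repression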
# ssDAF-12 act = S. stercoralis DAF-12 nuclear receptor activators, primary screen, cell-based, luminescence, HEK293, GRIP1 co-expression, lit1-tk-luc | HEK293 ssDAF-12/GRIP1 lit1-tk-luc reporter; % of 3 µM dafachronic acid response | activation, % at 6.8 µM | 1% of 370,000 active | AID 652126, 2013 | Nuclear hormone receptor DAF-12 (Strongyloides stercoralis);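 active = activation above the mean over all tested compounds plus 3 SD, cut at about 0.9% in these data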;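 note: 0% = DMSO-only wells and 100% = 3 µM delta7-dafachronic acid wells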
# Wnt act = Wnt/beta-catenin pathway activators, primary screen, cell-based, plate reader, single point. AID 743398, 2014. Wnt/beta-catenin reporter cell assay, activator. activation, % at 9.35 µM. 1.2% of 300,000 active; in the data active = activation above about 30%, passing the limit was not always enough; inconclusive = no clear call, values can overlap the other calls;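 note: 0% = neutral control wells and 100% = positive control wells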
# esBAF inh = Bmi1 luciferase reporter increase in mESCs, primary screen, esBAF inhibitor project, mouse ES cells, Bmi1 luciferase knock-in, single point. reporter increase, % at 12.5 µM. 2% of 350,000 active. 24 h; 100% = twice the neutral-well signal; in the data active = activation above about 40%; inconclusive = no clear call, values can overlap the other calls;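 note: 0% = median of the plate's neutral control wells and 100% = double that signal; a rise in the Bmi1 reporter signal indicates esBAF inhibition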
# hgDAF12 ag = H. glycines DAF-12 receptor agonists, confirmation, cell-based, luminescence, HEK293, GAL4-LBD fusion; shares compounds with hgDAF-12 ag; HEK293 GAL4-hgDAF12 luciferase reporter, agonist mode; percent of butyrate response; activation, % at 6.8 µM; 80% of 3,300 active; AID 743050, 2013;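 active = mean activation over triplicate wells above the hit cutoff derived from the earlier primary screen, cut at about 11% in these data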;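 note: 0% = DMSO low control and 100% = 2 mM sodium butyrate high control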
# LXR ag 2 = LXR agonists, Gal4 luciferase reporter, confirmation, counter-screen for hgDAF-12 agonist project, cell-based, luminescence, HEK293, H. glycines campaign; shares compounds with hgDAF-12 ag; 3,300 tested, under 10 active; activation, % at 6.8 µM; AID 743051, 2013; 24 h;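 active = mean activation of the triplicate above a set limit carried over from the primary screen, none filed active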
# Target sequence (P55055 whole entry, looked up, the tested form may be a part): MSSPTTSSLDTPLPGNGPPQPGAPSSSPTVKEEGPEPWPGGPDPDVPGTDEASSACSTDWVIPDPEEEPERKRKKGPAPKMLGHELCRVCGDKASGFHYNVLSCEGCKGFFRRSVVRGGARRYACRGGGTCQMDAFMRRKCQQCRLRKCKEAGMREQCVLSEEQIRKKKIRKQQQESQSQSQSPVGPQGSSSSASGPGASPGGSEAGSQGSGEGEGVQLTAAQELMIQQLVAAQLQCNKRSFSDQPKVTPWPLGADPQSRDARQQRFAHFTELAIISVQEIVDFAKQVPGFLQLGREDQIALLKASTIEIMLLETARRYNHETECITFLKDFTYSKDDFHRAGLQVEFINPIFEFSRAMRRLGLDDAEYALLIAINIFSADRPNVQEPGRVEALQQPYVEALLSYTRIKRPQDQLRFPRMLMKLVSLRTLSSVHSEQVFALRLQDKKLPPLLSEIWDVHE
# * = called active by the depositor; ? = inconclusive; · = not tested or not shown.
SMILES,hcDAF-12 act,hgDAF-12 ag,DAX1 StAR inh,ssDAF-12 act,Wnt act,esBAF inh,hgDAF12 ag,LXR ag 2
CCOC(=O)C1CCCN(C(=O)c2ccc3nc(-c4cccc(OC)c4)oc3c2)C1 (stereo unspecified),3,14*,-4,0,17,48*,12*,1
Cc1ccc(NC(=O)c2ccc(S(=O)(=O)N3CCC(C)CC3)cc2)nc1,0,-1,0,-2,6,30,·,·
CN(C)c1cccc(C(=O)NNC(=O)CN2C(=O)C3CC=CCC3C2=O)c1 (stereo unspecified),4,14*,3,-1,4,42*,3,1
COc1ccc(NC(=O)N(C)C[C@@H]2Oc3c(NS(=O)(=O)c4ccc(Cl)cc4)cccc3C(=O)N([C@H](C)CO)C[C@@H]2C)cc1,·,·,·,·,·,-6,·,·
O=C(Nc1ccn(Cc2ccccc2)n1)c1ccc2c(c1)OCO2,0,16*,1,-2,16,·,9,0
O=C(N/N=C\c1ccco1)Nc1cccc(Cl)c1,6.3*,14*,2,0,48*,·,16*,0
O=C(COc1ccc(Cl)cc1Cl)OCn1nnc2ccccc2c1=O,-1,-2,0,-1,7,·,·,·
O=C(Nc1ccc2c(c1)OCO2)Nc1ccc2c(c1)OCO2,5,22*,4.0*,1,30,·,17*,1
Cc1ccc(C(=O)CSc2ccccn2)cc1,5,15*,3,0,·,49*,14*,1
Cc1cccc(NC(=O)CSc2nc3[nH]c(=O)cc(O)c3s2)c1,0,-1,0,-1,1,1,·,·
Cc1cc(NC(=O)CSc2nc3c(C)ccc(C)c3cc2C#N)no1,-1,0,0,-1,0,2,·,·
C[C@H]1CN([C@@H](C)CO)C(=O)c2cc(N(C)C)ccc2O[C@H]1CN(C)S(=O)(=O)c1ccccc1,·,·,·,·,·,-8,·,·
CSCCC(c1nc2ccccc2[nH]1)n1c(/C=C/c2ccc(Cl)cc2)nc2ccccc21 (stereo unspecified),-3,-2,-1,-1,-5,·,·,·
Cc1ccc(N=c2oc3cc(O)ccc3cc2C(N)=O)cc1,5,18*,2,-1,22,20,5,0
C[C@@H]1CN([C@@H](C)CO)S(=O)(=O)c2ccc(/C=C/c3ccccc3)cc2O[C@H]1CN(C)C(=O)c1ccccc1,·,·,·,·,·,-1,·,·
CN(C)c1ccc(/C=N/N=C/c2ccccc2O)cc1,4,16*,3,1.9*,·,?,6,1
O=c1c2ccccc2oc2ccc(NCCCN3CCOCC3)cc12,3,13*,3,-1,26,-6,16*,1
COc1ccc(C)c2sc(=NC(=O)C(C)C)n(C)c12,2,-1,-1,-1,0,-6,·,·
CCNC(=O)Nc1ccc2c(c1)C(=O)N(C)[C@H]1CC[C@@H](CC(=O)NCc3cccc(F)c3)O[C@@H]1CO2,·,·,·,·,·,-4,·,·
Clc1ccc(-n2nnc(-c3nccs3)n2)cc1Cl,4,7,1,0,?,6,·,·
O=C(NCc1cccs1)c1cc(-c2ccccc2)on1,3,16*,3,0,·,40,14*,0
O=C(Nc1ccccc1F)c1ccc(CSc2ncccn2)cc1,4,16*,3,0,11,62*,15*,1
COc1ccc(NC(=O)Nc2ccc(F)c(Cl)c2)cc1,2,17*,1,-1,45*,·,10,0
CO[C@@H]1CN(C)C(=O)c2ccc(NC(=O)C3CC3)cc2OC[C@@H](C)N(C(=O)c2ccccc2F)C[C@H]1C,·,·,·,·,·,0,·,·
Cc1ccc(-c2nc(Nc3cccc(C)c3)sc2CC(=O)O)cc1,3,17*,4,0,20,18,5,0
SMILES,hcDAF-12 act,hgDAF-12 ag,DAX1 StAR inh,ssDAF-12 act,Wnt act,esBAF inh,hgDAF12 ag,LXR ag 2
Cn1c(Cc2cccs2)nnc1SCc1nc2ccccc2[nH]1,1,1,1,0,·,-2,·,·
COc1ccc(-c2cc(NC=O)c3ncc(-c4cccc(C(C)=O)c4)n3c2)cc1,-2,-2,-2,-2,0,3,·,·
CCCn1nc2cc(C(=O)NCCCCc3ccccc3)ccc2c1OCC,-2,4,0,-2,-10,-14,·,·
C[C@@H]1CN([C@H](C)CO)C(=O)c2cc(NS(=O)(=O)c3ccc(Cl)cc3)ccc2O[C@H]1CN(C)C(=O)Nc1cccc2ccccc12,·,·,·,·,·,-5,·,·
COc1ccccc1N1CCN(c2ccc3ccccc3n2)CC1,6.0*,14*,3,0,23,-7,15*,1
O=C(COc1cccnc1[N+](=O)[O-])N1CCC(Cc2ccccc2)CC1,-2,0,1,-1,-3,·,·,·
NNC(=O)c1cccc(COc2ccc(Br)cc2)c1,4,19*,3.7*,-1,·,5,22*,1
O=C(NCCc1ccccc1)c1n[nH]c2ccccc12,5.7*,15*,3,0,52*,24,13*,1
COc1ccc(C(=O)CSc2cc(C)[nH]c(=O)n2)cc1,5,14*,3.7*,1,29,7,11*,0
C[C@@H]1CN([C@@H](C)CO)C(=O)c2cc(NC(=O)Nc3ccc(C(F)(F)F)cc3)ccc2O[C@H]1CN(C)C(=O)Nc1cccc2ccccc12,·,·,·,·,·,2,·,·
COC(=O)c1ccn(Cc2ccccc2Cl)n1,1,14*,3,-1,6,·,9,0
CCC(=O)Nc1cc2c(cc1Cl)-c1ccccc1C2,5.8*,18*,3,0,17,39,17*,0
COCC(=O)Nc1ccc2c(c1)[C@@H]1C[C@H](CC(=O)NCc3ccncc3)O[C@@H](CO)[C@@H]1O2,·,·,·,·,·,-2,·,·
Cc1ccc2nc(-c3ccc(NC(=O)CSc4nnc(-c5cc(-c6ccc(F)cc6)n[nH]5)n4N)cc3)sc2c1,2,16*,3,1,·,·,15*,1
O=C(/C=C/c1ccccc1)N1CCC(c2ccccc2)C1 (stereo unspecified),3,13*,3,-1,24,·,16*,1
